Experimental data reported in ChEMBL document CHEMBL3988442, “University of Dundee, Small-Polar-MMV Screening Library” (2021).
Screen size: about 69,000 compounds; about 1,000 (1.4%) showed an effect of 50% or more. The entries come from a sample that favours strong results as a whole.

Tested on: Leishmania donovani
Assay: Leishmania intramacrophage assay
Assay type: functional, organism-based
Parameters: scale not given: in the data most compounds retested in dose-response had high values

Structure (SMILES)	Percent Effect (30.3 µM, […])	Percent Effect (30 µM, 30.03 µM)
Cc1ccc(SCCCNC(=O)c2cn([C@H]3CC[C@@H](N)CC3)nn2)cc1	94.34%	
c1ccc(OCCNC2CCN(c3ncccn3)CC2)cc1	4.504%	
c1ccc(CN2CCC(CNc3ncnc4c3CCNCC4)CC2)cc1	-23.91%	
O=S(=O)(c1ccccc1)N1CCC2(CCCN2Cc2ccccc2Cl)C1 (configuration not stated)	52.23%	
CCN1CCN(S(=O)(=O)c2cc(Cl)c(Cl)cc2C)CC1		23.98%
Cc1noc(C)c1CN1CCC(NC(=O)OC(C)(C)C)CC1	3.614%	
CCCOC(C)C(=O)NCc1cc2n(n1)CCCN(C1CCCCC1)C2 (configuration not stated)	20.03%	
Cc1ccc(-c2cc(CNc3ncnc4c3CCNCC4)no2)cc1	97.6%	
COc1cc(CN[C@@H]2COC[C@H]2Cc2cc(C)no2)cc(OC)c1.O=C(O)CC(O)(CC(=O)O)C(=O)O	4.158%	
O=C(c1ccc2c(c1)OCO2)N1CCC[C@]2(C[C@H](OCC3CC3)CO2)C1		23.48%
CC(=O)Nc1nc(C(=O)N2CCCC2c2noc(C(C)C)n2)cs1 (configuration not stated)	-12.95%	
OCc1cn(Cc2cccc(F)c2)nn1	6.732%	
CCc1ccc(-c2cc(C(F)(F)F)nc(N3CCC(N)CC3)n2)cc1	44.83%	
CCO[C@@H]1CO[C@@]2(CCCN(C(=O)c3ccc(OC)c(F)c3)C2)C1		6.334%
CN1CCCN(C(=O)c2csc(-c3ccc(C(F)(F)F)cc3)n2)CC1	-34.88%	
CC(C#N)CNC(=O)Nc1ccc(Br)cc1 (configuration not stated)	6.996%	
O=c1[nH]ncc(NCCOc2cccc(Br)c2)c1Cl	33.92%	
CNS(=O)(=O)c1cccc(CNc2ccc(C(F)(F)F)nn2)c1		12.97%
O=C(Cn1ccc2ccc(Br)cc21)NC[C@@H]1CCCN2CCCC[C@H]12		-30.69%
COc1ccc(CN2C[C@@H](CN(C)CCO)[C@@H](CO)C2)cc1Cl	33.72%	
COc1cccc(N2CCC(N3CCOC(C(F)(F)F)C3)CC2)c1 (configuration not stated)	13.73%	
Cc1cnn(CCNCC(O)c2cccc(Br)c2)c1 (configuration not stated)	97.73%	
COC(=O)CN(C(=O)c1ccco1)c1cccc(F)c1	-4.639%	
CC(=O)N1CCC(c2cncc(N3CCC(O)C3)n2)CC1 (configuration not stated)	8.685%	

Structure (SMILES)	Percent Effect (30.3 µM, […])	Percent Effect (30 µM, 30.03 µM)
Cc1csc(CN2CCC[C@]3(C[C@@H](OCC4CC4)CO3)C2)n1.O=C(O)C(F)(F)F	2.266%	
CC1CCN(C(=O)C(C)N2CCc3[nH]nc(C(F)(F)F)c3C2)CC1 (configuration not stated)	13.32%	
CO[C@H]1[C@@H]2CC[C@H]1CN(c1nc(C)nc3sccc13)C2	56.76%	
Cc1ccsc1CN1CC2(CCN(C(=O)C3CC3)CC2)CC1C(=O)O (configuration not stated)	49%	
NC(=O)CN1CCC(OCc2ccc(Cl)c(Cl)c2)CC1	39.98%	
COc1cccc2c1OCC(CNc1cc(N)nc(SC)n1)C2 (configuration not stated)	21.08%	
O=C(O)C(F)(F)F.O=C(c1ncccn1)N1CCC[C@]2(C[C@@H](Oc3ncccc3F)CO2)C1	-9.266%	
Cc1cncc(C(=O)N2CCC3(CC2)NC(=O)CC3c2ccccc2)c1.O=C(O)C(F)(F)F (configuration not stated)	4.194%	
CCn1nccc1CN(C)C(=O)Cn1nc(C)c(C)c1C	6.99%	
CSCCC(=O)NCc1cc2n(n1)CCCN(C1CCCCC1)C2	-17.68%	
Cc1c(-c2cc(C(F)(F)F)nc(N3CCC(N)CC3)n2)cnn1C	81.41%	
COc1cccc(CN2C[C@@H]3COC[C@]3(CNC(=O)C3CC3)C2)c1.O=C(O)C(F)(F)F	43.72%	
CCOCCNc1nc(-c2ccncc2)nc2c1CCNCC2	-3.835%	
CS(=O)(=O)N1C[C@H]2N(c3ncccn3)CCC[C@@]2(C(=O)NCC2CC2)C1	51.67%	
O=S(=O)(c1ccccc1)N1CCC2(CCCN2Cc2ccc(Cl)cc2)C1 (configuration not stated)	36.08%	
CC(C)N(C)C(=O)C1CSCN1S(=O)(=O)c1ccccc1F (configuration not stated)	51.74%	
O=C(Nc1cc(C(F)(F)F)c[nH]c1=O)C1CCCO1 (configuration not stated)	65.61%	
COc1ccc(C(CNS(=O)(=O)c2cn(C)nc2C)N2CCCC2)cc1.Cl (configuration not stated)	23.75%	
c1ccc(Oc2ccc(OC34CCCN(CC3)C4)cc2)cc1 (configuration not stated)	89.06%	
CC(=O)N1CCCN(C2CCCCc3ccccc32)CC1 (configuration not stated)	18.35%	
CS(=O)(=O)N1CCC2(CC1)CC(NCc1ccco1)c1ccccc12.O=C(O)C(F)(F)F (configuration not stated)	16.74%	
Cn1cccc1C(=O)N1CCC(c2nccn2Cc2ccncc2)CC1	6.64%	
COCCCN1CC2(CCCCN2C(C)=O)CC1=O (configuration not stated)	13.42%	
